The target of test [1] is Peroxisome proliferator-activated receptor gamma (Homo sapiens) (UniProt P37231). The test is described as follows: qHTS assay for small molecule agonists of peroxisome proliferator-activated receptor gamma signaling (AID 588536; active means well fitted curve in the direction sought with a large enough effect in the signal ratio, with a control signal flat, not every such curve was filed as active; the % refers to the signal ratio;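 further: 0% = DMSO basal wells and 100% = rosiglitazone at 2 µM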). In short, it runs like this: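 Cells were plated and held 6–6.5 h at 37 C, then compounds were added as a titration series. After a further 16 h, CCF4 dye was loaded for 2 h at room temperature and emission at 460/530 nm recorded.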
Peroxisome proliferator-activated receptor gamma (Homo sapiens), sequence (P37231 whole entry, looked up): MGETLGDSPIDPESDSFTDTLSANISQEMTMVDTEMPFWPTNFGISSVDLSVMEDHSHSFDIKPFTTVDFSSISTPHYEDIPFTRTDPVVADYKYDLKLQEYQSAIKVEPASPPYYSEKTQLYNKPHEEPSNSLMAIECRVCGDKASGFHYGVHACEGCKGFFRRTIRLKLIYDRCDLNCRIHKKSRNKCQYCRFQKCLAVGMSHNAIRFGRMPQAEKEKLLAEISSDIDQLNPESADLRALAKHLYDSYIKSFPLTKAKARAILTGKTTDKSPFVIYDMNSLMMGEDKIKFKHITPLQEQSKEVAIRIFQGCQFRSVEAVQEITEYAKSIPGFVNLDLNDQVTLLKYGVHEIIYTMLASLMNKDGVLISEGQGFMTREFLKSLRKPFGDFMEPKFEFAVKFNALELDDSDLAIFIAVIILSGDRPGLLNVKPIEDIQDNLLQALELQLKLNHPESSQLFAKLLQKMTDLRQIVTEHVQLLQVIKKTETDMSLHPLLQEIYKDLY
(In general: Quantitative high-throughput screening tests each substance at several concentrations.)

For test [2] the target is unchanged. The test is described as follows: qHTS assay for small molecule antagonists of peroxisome proliferator-activated receptor gamma signaling (AID 588537; active means well fitted inhibition curve with a large enough effect in the signal ratio, with a control signal flat, not every such curve was filed as active; the % refers to the signal ratio;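 further: reporter cells co-stimulated with 50 nM rosiglitazone agonist during compound treatment; % of control where 0% means no effect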). The gist of the method: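 Read-out: CCF4 fluorescence (ex 405, em 460/530 nm) after 2 h at RT. Cells were HEK293 carrying a UAS-bla reporter and treated 16 h at 37 C with compound plus rosiglitazone (50 nM final). Normalized to rosiglitazone and DMSO.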

Test [3] deals with Vitamin D3 receptor (Homo sapiens) (UniProt P11473). Nature of the test: qHTS assay for small molecule antagonists of vitamin D receptor signaling (AID 588541; calls by dose curve;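 further: receptor activated by calcitriol during compound treatment; series mostly up to about 77 µM; on the % scale 0 is the no-effect control and ±100 the full control effect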). The gist of the method:
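VDR-UAS-bla HEK293T cells in 2% charcoal-stripped FBS were stimulated with 1-alpha,25-dihydroxyvitamin D3 (3 nM final) plus compound for 16 h at 37 C. The beta-lactamase CCF4 readout was normalized to 50 nM agonist and DMSO, and Hill fits gave IC50.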

The target is the same in test [4]. Nature of the test: qHTS assay for small molecule agonists of vitamin D receptor signaling (AID 588543; calls by dose curve;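 further: 0% = DMSO basal and 100% = reference agonist control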). In short, it runs like this: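 qHTS in agonist mode: compound titrations stimulate a VDR-driven β-lactamase reporter in HEK293T cells over 16 h at 37 °C. Response normalized to 50 nM 1α,25-dihydroxyvitamin D3 = 100%, DMSO = 0%; Hill fitting gives EC50 and maximal response.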

The nature of test [5]: qHTS assay for small molecule agonists of retinoid X receptor alpha signaling (AID 588544; calls by dose curve). To be noted: HEK293T RXRa-UAS-bla, beta-lactamase reporter, 18 h; 530 nm emission.
Test [6] deals with Retinoic acid receptor RXR-alpha (Homo sapiens) (UniProt P19793). Described as above.
Retinoic acid receptor RXR-alpha (Homo sapiens), sequence (P19793 whole entry, looked up): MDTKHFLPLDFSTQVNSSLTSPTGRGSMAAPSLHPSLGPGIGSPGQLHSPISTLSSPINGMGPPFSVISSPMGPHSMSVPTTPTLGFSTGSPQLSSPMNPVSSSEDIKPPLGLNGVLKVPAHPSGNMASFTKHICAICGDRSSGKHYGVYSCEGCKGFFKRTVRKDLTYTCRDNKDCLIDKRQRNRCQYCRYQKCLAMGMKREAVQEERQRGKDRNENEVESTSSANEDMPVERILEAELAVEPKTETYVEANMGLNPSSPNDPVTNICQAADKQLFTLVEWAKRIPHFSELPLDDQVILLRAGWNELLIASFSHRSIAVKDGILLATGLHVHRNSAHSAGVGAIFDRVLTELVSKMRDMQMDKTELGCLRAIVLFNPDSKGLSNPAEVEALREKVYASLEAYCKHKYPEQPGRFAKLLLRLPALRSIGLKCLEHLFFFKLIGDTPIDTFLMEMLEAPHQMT
The target of test [7] is Thyroid hormone receptor beta (Homo sapiens) (UniProt P10828). The test is described as follows: qHTS assay for small molecule agonists of thyroid hormone receptor beta signaling (AID 588545; calls by dose curve; further: potency means the concentration at half of the fitted maximal effect). The gist of the method: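 Agonist-mode beta-lactamase reporter assay, HEK 293 cells, 2% charcoal/dextran FBS; cells plated 4 hrs, compound 18 hrs at 37 C, CCF4 2 hrs RT. Normalized to 10 nM T3 (100%) and DMSO (0%); Hill fit gives EC50, efficacy.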
Thyroid hormone receptor beta (Homo sapiens), sequence (P10828 whole entry, looked up): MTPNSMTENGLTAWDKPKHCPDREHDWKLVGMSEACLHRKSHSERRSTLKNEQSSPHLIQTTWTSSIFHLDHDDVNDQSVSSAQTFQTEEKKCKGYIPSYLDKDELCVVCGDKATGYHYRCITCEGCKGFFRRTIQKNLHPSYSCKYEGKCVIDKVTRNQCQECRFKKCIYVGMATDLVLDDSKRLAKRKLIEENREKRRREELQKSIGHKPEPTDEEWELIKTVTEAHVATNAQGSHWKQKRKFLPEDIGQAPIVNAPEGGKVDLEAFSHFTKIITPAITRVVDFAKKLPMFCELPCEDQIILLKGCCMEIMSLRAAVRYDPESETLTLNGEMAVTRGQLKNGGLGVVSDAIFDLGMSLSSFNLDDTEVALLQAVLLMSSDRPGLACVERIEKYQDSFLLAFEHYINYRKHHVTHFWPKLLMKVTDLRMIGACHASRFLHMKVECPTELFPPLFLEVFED

Test [8] can be described thus: qHTS assay for small molecule antagonists of retinoid X receptor alpha signaling (AID 588546; active means well fitted inhibition curve with a large enough effect in the signal ratio, with a control signal flat, not every such curve was filed as active; the % refers to the signal ratio;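 further: cells stimulated with 9-cis-retinoic acid as agonist; on the % scale 0 is the no-effect control and ±100 the full control effect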). To be noted: HEK293T RXRa-UAS-bla, beta-lactamase ratio, antagonist mode; measured here: W530 green channel, cytotoxicity proxy. The gist of the method: (§1)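 Beta-lactamase reporter inhibition, read as CCF4 fluorescence ratio (ex 405, em 460/530 nm) after 2 h at RT. HEK293T UAS-bla cells, 2500/well, were stimulated with 9-cis-RA at 500 or 100 nM final alongside test compound for 18 h at 37 C.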

The target in test [9] is Retinoic acid receptor RXR-alpha (Homo sapiens) (UniProt P19793). The description is as above. The note with it: HEK293T RXRa-UAS-bla, beta-lactamase ratio, antagonist mode. In short, it runs like this: as §1
Test [10] has as its target Thyroid hormone receptor beta (Homo sapiens) (UniProt P10828). The test is described as follows: qHTS assay for small molecule antagonists of thyroid hormone receptor beta signaling (AID 588547; active means well fitted inhibition curve with a large enough effect in the signal ratio, with a control signal flat, not every such curve was filed as active; the % refers to the signal ratio;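 further: cells stimulated with 0.4 nM T3 agonist during compound exposure; series mostly up to about 77 µM; on the % scale 0 is the no-effect control and ±100 the full control effect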). The note with it: TR-UAS-bla HEK293, beta-lactamase ratio, antagonist mode, 18 h. The gist of the method: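 TR-UAS-bla GripTite HEK293 cells in 2% charcoal/dextran FBS medium; compounds 0.59 nM to 92 uM with T3 at 0.4nM final, 18 h at 37 C. Beta-lactamase read by CCF4 fluorescence (460/530 nm); Hill fits gave IC50 and efficacy.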

The target in test [11] is Voltage-gated inwardly rectifying potassium channel KCNH2 (Homo sapiens) (UniProt Q12809). Nature of the test: qHTS Assay for Small Molecule Inhibitors of the Human hERG Channel Activity (AID 588834).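 Further: lower thallium flux fluorescence means stronger hERG block; nearly all actives have a fitted effect of over 50% in size.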 Further: potency means the concentration at half of the fitted maximal effect. In short, it runs like this: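 Cells were infected with hERG-BacMam virus for 4 hrs at room temperature, grown overnight, then seeded at 2000/well. After dye loading and roughly 10 min compound treatment, thallium influx was triggered and fluorescence recorded.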
Voltage-gated inwardly rectifying potassium channel KCNH2 (Homo sapiens), sequence (Q12809 whole entry, looked up): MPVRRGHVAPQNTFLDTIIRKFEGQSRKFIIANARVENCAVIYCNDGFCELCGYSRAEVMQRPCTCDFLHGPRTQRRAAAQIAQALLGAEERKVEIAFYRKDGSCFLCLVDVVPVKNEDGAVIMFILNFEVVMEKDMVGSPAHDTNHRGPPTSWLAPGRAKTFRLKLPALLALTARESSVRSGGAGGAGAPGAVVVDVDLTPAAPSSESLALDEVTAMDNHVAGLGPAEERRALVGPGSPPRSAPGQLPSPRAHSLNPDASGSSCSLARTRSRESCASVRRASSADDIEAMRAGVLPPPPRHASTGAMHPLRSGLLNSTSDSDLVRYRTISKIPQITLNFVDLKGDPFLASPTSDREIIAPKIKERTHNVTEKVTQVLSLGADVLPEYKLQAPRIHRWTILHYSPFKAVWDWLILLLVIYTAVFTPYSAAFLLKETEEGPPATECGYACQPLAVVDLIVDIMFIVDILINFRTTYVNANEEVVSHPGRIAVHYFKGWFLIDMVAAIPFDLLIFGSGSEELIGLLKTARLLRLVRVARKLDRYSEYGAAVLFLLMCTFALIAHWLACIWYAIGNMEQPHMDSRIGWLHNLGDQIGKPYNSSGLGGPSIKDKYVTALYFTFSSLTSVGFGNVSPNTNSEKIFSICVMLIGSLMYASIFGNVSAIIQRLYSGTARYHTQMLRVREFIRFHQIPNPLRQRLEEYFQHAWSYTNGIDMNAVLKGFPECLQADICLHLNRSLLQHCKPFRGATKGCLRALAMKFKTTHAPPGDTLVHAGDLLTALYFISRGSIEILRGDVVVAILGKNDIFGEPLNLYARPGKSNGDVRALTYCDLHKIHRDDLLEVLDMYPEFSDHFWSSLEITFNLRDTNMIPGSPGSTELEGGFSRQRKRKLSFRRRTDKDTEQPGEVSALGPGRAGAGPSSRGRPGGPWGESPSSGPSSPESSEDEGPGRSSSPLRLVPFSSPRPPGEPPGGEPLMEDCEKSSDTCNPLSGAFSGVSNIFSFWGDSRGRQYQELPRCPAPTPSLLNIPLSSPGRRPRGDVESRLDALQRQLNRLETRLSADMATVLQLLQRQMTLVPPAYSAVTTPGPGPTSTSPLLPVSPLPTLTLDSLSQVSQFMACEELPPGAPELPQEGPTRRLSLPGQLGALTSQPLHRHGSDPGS

For test [12], the target named is Glutaminase kidney isoform, mitochondrial (Homo sapiens) (UniProt O94925). The test is described as follows: qHTS for Inhibitors of Glutaminase (GLS): LOPAC Validation (AID 624146). Further: nearly all actives have a fitted effect of over 60% in size. Further: potency means the concentration at half of the fitted maximal effect. The gist of the method:
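hKGA in 45 mM KH2PO4 pH 8.2, 0.02% Tween-20 with pin-transferred compounds; 1 mM L-glutamine (stock) plus glutamate oxidase/HRP/Amplex Red coupling added. Fluorescence read initially and after 30 min at RT.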

The nature of test [13]: qHTS of Trypanosoma Brucei Inhibitors: LOPAC Validation (AID 624147). Further: 0% is about no effect. In short, it runs like this: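 Screened from lowest to highest concentration, compounds were pinned into TbPYK/substrate mixtures, and ADP (130 uM final) was added. Plates sat at room temperature for 45 min prior to Kinase-Glo Plus detection by luminescence.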
Test [14] has as its target Glucagon-like peptide 1 receptor (Homo sapiens) (UniProt P43220). Nature of the test: qHTS of GLP-1 Receptor Agonists: LOPAC Validation (AID 624148).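 Further: 0% is about no effect; higher luminescence signal means agonism.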 In short, it runs like this:
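HEK293 cells stably co-expressing GLP-1R and a cAMP-responsive luciferase reporter, plated 12 hours before compound, then incubated 4-6 hr at 37 deg C. Luminescence read 12 min after detection reagent.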

The nature of test [15]: qHTS of Nrf2 Activators: LOPAC Validation (AID 624149). Further: 0% is about no effect. The gist of the method:
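AREc32_Fluc cells, 1000/well, OPTI-MEM + 5% FBS, o/n 37 deg C 5% CO2; compound pin-transfer, 24 hr 37 deg C; Steady-Glo 30 min RT, luminescence read.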

Test [16] can be described thus: HTS Assay for Allosteric Antagonists of the Human D2 Dopamine Receptor: Hit Validation in HTRF (AID 624455). Further: on the % scale 0 is the no-effect control and ±100 the full control effect. In short, it runs like this: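 HTRF read-out; cells stably expressing D1 receptor; hits scored for inhibition of D1-mediated response. Primary screen: calcium flux, force-coupled inducible Hek293 Trex D2 line, antagonism vs EC80 dopamine.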
A general note: In TR-FRET formats the signal depends on donor and acceptor labels being close together.

Test [17] addresses Luciferin 4-monooxygenase (Photinus pyralis) (UniProt P08659). Nature of the test: Biochemical firefly luciferase enzyme assay for NPC (AID 624030).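 Further: purified P. pyralis luciferase at 10 nM with luciferin and ATP substrate; series mostly up to about 59 µM; 0% = DMSO and -100% = full luciferase inhibition by PTC124 control; nearly all actives have a fitted effect of over 70% in size.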 The gist of the method:
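Purified P. pyralis luciferase at 10 nM in 50 mM Tris Acetate (final), luminescence read within 5 minutes of enzyme addition to compounds. Activity normalised to PTC124 versus DMSO; concentration-response curves classed by r2, magnitude and activity.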

Test [18] is described as follows: S16 Schwann cell viability assay (CellTiter-Glo assay) (AID 624031).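 Further: series mostly up to about 58 µM; plate controls were DMSO-treated cells for no effect and cell-free wells for full effect; nearly all actives have a fitted effect of over 70% in size.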 In short, it runs like this:
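This viability control uses native rat S16 Schwann cells grown in DMEM plus 10% FBS. After a 24 h compound treatment at 37 °C, CellTiter-Glo luminescence reports ATP content, scaled against DMSO-treated and cell-free wells.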
(In general: ATP-based viability assays read luminescence as a measure of living cells.)

Test [19] can be described thus: S16 Schwann cell PMP22 intronic element beta-lactamase assay (AID 624044; calls by dose curve;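 further: 0% = DMSO and -100% = potassium clavulanate positive control; nearly all actives have a fitted effect of over 15% in size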). The gist of the method:
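Beta-lactamase reporter under a PMP22 intronic regulatory element in stable S16 rat Schwann cells; 24 h compound exposure. 460 nm blue signal normalized between DMSO (0%) and potassium clavulanate, with 535 nm FRET tracking viability; curves classed by r2 and response.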

Test [20] can be described thus: S16 Schwann cell PMP22 intronic element firefly luciferase assay (AID 624032).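 Further: series mostly up to about 58 µM; plate controls were DMSO for no effect and PTC124 positive control mean for full effect; nearly all actives have a fitted effect of over 30% in size.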 In short, it runs like this:
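Rat S16 Schwann cells stably carrying firefly luciferase driven by a PMP22 intronic element, in 10% FBS, treated 24 h at 37 C. ONE-Glo luminescence normalized to PTC124 control and DMSO (0%); curves classed by r2, magnitude and activity.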

Each structure is given as a SMILES string. “And” between values parts separate entries of the source, which are not always exact repeats. Identical values can stand only once. Records with an inconclusive call do not appear. The source made the active and inactive calls. Unless noted, the call rests on the fitted dose curve; in most records, active means well fitted curve in the direction sought with a large enough effect; inconclusive means small, poorly fitted or top-dose-only effect, or another doubt; inactive means no such curve, though single readings can be large; an effect the other way counts as inactive or inconclusive.

Vitamin D3 receptor (Homo sapiens), sequence (P11473 whole entry, looked up): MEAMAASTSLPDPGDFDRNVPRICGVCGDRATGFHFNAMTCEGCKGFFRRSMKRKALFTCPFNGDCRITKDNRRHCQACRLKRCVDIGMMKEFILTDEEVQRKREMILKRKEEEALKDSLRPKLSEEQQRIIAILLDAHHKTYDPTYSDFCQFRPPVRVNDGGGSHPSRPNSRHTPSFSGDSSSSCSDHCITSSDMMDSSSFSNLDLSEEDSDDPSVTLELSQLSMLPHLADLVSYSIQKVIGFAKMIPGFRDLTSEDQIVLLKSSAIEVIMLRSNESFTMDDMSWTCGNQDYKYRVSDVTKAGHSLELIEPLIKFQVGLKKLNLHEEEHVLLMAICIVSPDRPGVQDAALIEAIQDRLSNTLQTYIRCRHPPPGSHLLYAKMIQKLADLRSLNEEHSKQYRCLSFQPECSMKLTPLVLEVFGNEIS
Luciferin 4-monooxygenase (Photinus pyralis), sequence (P08659 whole entry, looked up): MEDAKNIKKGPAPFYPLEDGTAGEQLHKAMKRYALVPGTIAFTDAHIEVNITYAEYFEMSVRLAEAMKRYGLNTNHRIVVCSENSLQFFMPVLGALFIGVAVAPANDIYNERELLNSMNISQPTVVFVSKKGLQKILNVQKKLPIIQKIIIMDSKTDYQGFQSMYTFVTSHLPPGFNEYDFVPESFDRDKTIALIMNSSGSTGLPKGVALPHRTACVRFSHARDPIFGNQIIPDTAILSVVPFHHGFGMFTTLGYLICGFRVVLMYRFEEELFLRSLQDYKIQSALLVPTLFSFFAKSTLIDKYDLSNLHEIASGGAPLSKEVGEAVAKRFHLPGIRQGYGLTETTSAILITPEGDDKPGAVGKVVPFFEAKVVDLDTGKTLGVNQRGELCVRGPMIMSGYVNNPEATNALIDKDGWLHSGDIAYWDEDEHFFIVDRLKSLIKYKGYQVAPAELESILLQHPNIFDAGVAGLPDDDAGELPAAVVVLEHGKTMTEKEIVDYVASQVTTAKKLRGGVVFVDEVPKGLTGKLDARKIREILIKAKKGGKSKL
Glutaminase kidney isoform, mitochondrial (Homo sapiens), sequence (O94925 whole entry, looked up, canonical isoform): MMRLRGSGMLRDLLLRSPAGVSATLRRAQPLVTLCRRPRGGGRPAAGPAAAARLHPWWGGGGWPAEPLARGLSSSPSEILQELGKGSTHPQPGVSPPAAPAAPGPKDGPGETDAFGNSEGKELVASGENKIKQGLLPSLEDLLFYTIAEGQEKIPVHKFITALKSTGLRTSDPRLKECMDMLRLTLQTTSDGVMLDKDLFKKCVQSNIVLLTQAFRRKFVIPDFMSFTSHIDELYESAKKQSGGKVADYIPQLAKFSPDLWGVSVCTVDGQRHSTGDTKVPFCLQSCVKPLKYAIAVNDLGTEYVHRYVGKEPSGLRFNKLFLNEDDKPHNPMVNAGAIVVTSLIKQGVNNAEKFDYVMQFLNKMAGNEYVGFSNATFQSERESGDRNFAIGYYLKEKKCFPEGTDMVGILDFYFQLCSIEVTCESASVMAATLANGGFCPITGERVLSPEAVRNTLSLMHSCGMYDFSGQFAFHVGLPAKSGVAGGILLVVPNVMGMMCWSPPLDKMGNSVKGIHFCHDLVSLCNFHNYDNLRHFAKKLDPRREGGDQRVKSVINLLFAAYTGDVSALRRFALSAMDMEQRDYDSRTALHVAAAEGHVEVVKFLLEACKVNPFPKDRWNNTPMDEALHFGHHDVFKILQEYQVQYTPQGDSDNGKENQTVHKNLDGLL
Glucagon-like peptide 1 receptor (Homo sapiens), sequence (P43220 whole entry, looked up): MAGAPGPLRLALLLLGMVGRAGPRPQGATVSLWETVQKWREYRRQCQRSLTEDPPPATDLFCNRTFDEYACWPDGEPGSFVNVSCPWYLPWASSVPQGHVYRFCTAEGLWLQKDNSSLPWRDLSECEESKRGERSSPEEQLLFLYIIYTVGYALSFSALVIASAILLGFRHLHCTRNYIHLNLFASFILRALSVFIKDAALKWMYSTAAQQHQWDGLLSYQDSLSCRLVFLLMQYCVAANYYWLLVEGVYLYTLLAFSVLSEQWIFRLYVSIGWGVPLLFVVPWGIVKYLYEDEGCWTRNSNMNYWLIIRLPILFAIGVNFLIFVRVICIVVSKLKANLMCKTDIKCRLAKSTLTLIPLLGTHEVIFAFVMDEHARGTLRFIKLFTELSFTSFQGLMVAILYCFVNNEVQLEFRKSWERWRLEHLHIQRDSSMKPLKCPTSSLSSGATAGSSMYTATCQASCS

Regarding `C[C@]12C=CC(=O)C=C1CC[C@H]1[C@@H]3C[C@@H](O)[C@](O)(C(=O)CO)[C@@]3(C)C[C@H](O)[C@@]12F`, the outcome in test [1], in [2], in [3], in test [4], in [6] and in test [13] was inactive. In addition, the outcome in test [14] and in test [15] was inactive. Also, the max response in test [5] is -12%; in [8], -1.48%; in test [9] it was -2.06% (inactive). Also, the Potency result in test [7], in [11], in [12] and in test [16] was “inactive” in each case. For the same molecule, the activity change % (negative = inhibition) in [10] was -4.06% (inactive).

For the molecule `Cc1ccc(S(=O)(=O)NC(=O)NN2CCCCCC2)cc1`, the call in test [1], in [2], in [3], in test [4], in test [6] and in [13] was inactive. Also, the call in test [14] and in [15] was inactive. In addition, the max response in [5] was -3.25%; in test [8], -4.69%; in test [9] it was -7.05% (inactive). For the same molecule, the Potency result in test [7], in [11], in [17], in [18], in [19] and in test [16] was “inactive” throughout. Besides, the activity change % (negative = inhibition) in test [10] was 5.89% (inactive). Besides, the Potency in [12] was 10 µM (active).

For `CCCCOCCOCCOCc1cc2c(cc1CCC)OCO2`, the outcome in [1], in [2] and in [6] was inactive. The max response in test [5] is 14.8% and -2.85%; in test [8] it was -2.81% and -3.67%; in test [9], -27.1% (inactive) and 3.9% (inactive). The Potency entry in test [7], in test [11], in test [17], in test [18] and in test [19] was “inactive” throughout. The activity change % (negative = inhibition) in [10] is 4.23% (inactive) and -22.6% (inactive).

Take `Nc1ncn([C@@H]2O[C@H](CO)[C@@H](O)[C@H]2O)c(=O)n1`: the result in test [4], in test [6], in test [13], in [14] and in test [15] was inactive. In addition, the max response in [5] was -23.8%; in [8], -15%; in test [9], 19.1% (inactive). The Potency entry in test [7], in test [11], in test [17], in test [18], in test [19] and in [12] was “inactive” in each case. For the same molecule, the Potency entry in test [16] is “inactive”.

With `CCCN1C[C@H](CSC)C[C@@H]2c3cccc4[nH]cc(c34)C[C@H]21`, the Potency in [11] was 12.6 µM (active) and 2 µM (active). The Potency entry in [17], in test [18], in test [20], in [19] and in test [12] was “inactive” each time. Further, the outcome in test [13], in test [14] and in test [15] was inactive.

As to `Nc1nc(N)c2nc(-c3ccccc3)c(N)nc2n1`, the call in [2], in test [13], in [14] and in test [15] was inactive. The Potency in test [7] is 22.4 µM (active). For the same molecule, the Potency result in test [11], in test [17], in test [18], in [12] and in test [16] was “inactive” in each case.

Turning to `C[C@]12CCC(=O)C=C1CC[C@@H]1[C@@H]2C(=O)C[C@@]2(C)[C@H]1CC[C@]2(O)C(=O)CO`, the molecule was called inactive in test [1], in test [2], in test [3], in test [4], in [6] and in test [14]. The molecule was called inactive in test [15]. In addition, the values for the max response in [5], in test [8] and in test [9] were 17.3%, 12.6% and -20.1% (inactive), respectively. The Potency entry in [7], in [11], in test [12] and in test [16] was “inactive” throughout. The activity change % (negative = inhibition) in [10] was 8.91% (inactive).
